High-throughput results: PubChem, National Center for Advancing Translational Sciences (NCATS)
Compounds with a hit are over-represented: about 2.9% of the library has one in this group of screens.
TSHR antag: antagonists of human thyroid stimulating hormone receptor | activity change, negative = inhibition, % at 11.5 µM | AID 504810 | P16473 | TSHR-expressing cells, TSH-stimulated cAMP HTRF, 2 h; active compounds read low | 330,000 compounds, 0.2% hits;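 active means activity change below a set negative limit, meaning inhibition stronger than a set level, cut at about -70% in these data; inconclusive means activity change between two set negative limits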; further: on the % scale 0 is the no-effect control and ±100 the full control effect
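Inhibition of cAMP made by TSHR-expressing cells under TSH stimulation (4nM final, EC80; 2 h, 37 deg C) is quantified with a one-step lysis HTRF kit, anti-cAMP cryptate versus cAMP-d2.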
B2AR arrestin: recruits beta-arrestin to the human beta2-adrenergic receptor; P07550; beta-arrestin recruitment to beta2AR, cell-based reporter; Potency, µM (highest dose often 46.1 µM), inactives show at the top dose activation, usual class: activators; 330,000 compounds, 0.02% hits; AID 492947; active means well fitted activation curve with a large enough effect; inconclusive means small, poorly fitted or top-dose-only effect;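 further: potency means the concentration at half of the fitted maximal effect; 0% = DMSO controls and full agonism = EC100 isoproterenol or metaproterenol; nearly all actives have a fitted effect of over 65% in size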
D3 antag: blocks the human D3 dopamine receptor; P35462; D3R cells, DiscoveRx beta-arrestin luminescence, antagonist mode; active compounds read low; max response, negative = inhibition, %; 360,000 compounds, 2.5% hits; in the data active means max response below about -50%; inconclusive means no clear call, values can overlap the other calls; further: on the % scale 0 is the no-effect control and ±100 the full control effect
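Cells plated overnight at 1500 cells/well, then exposed to library compounds with dopamine controls for 90 minutes at 37 degrees C. DiscoveRx reagent added for 30–60 minutes at room temperature; luminescence read, quantitative HTS format.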
D3 ag: agonists of human D3 dopamine receptor | P35462 | D3R DiscoveRx beta-arrestin cells, luminescence, 90 min | max activation, % | 410,000 compounds, 0.58% hits | AID 652048; in the data active means max activation above about 30%; further: 0% is about no effect
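Agonist mode: compounds and dopamine controls were applied to plated cells for 90 min at 37 degrees C after an overnight attachment at 1500 cells/well. Luminescent read-out followed 30 - 60 minutes at room temperature with DiscoveRx detection reagent.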
An asterisk follows results filed as active; ! = a repeat was not active.

Results for O=C(CN1CC=C(c2ccccc2)CC1)Nc1c(Cl)cccc1Cl ?
TSHR antag: -6; B2AR arrestin: -1%; D3 antag: -71*; D3 ag: 1

How did CC[C@H]1CN(C)CCc2c([nH]c3ccccc23)C(=O)C[C@@H]1/C(=C\OC)C(=O)OC do in these assays?
D3 antag: -51*; D3 ag: -16

Results for COc1ccccc1N1CCN(Cc2ccccc2Cl)CC1 ?
TSHR antag: 0; B2AR arrestin: 0%; D3 antag: -88*; D3 ag: -21

What do the screens show for `NC(=O)c1ccc(OCCC(O)N2CC=C(c3ccc(F)cc3)CC2)cc1` (stereo unspecified)?
TSHR antag: 4; B2AR arrestin: 0%; D3 antag: -57*; D3 ag: -26

What do the screens show for `NCCc1cc(O)c(O)cc1O`?
D3 antag: -68*!; D3 ag: -10

Results for Fc1ccccc1CN1CCN(c2ccc(Cl)cc2)CC1 ?
TSHR antag: -7; B2AR arrestin: 0%; D3 antag: inconclusive; D3 ag: -17

How did Cc1ccc(Cn2cccc(C(=O)Nc3ccc(C)c(Cl)c3)c2=O)cc1 do in these assays?
D3 ag: -6

Results for CC1C2Cc3ccc(O)cc3[C@]1(C)CCN2CCc1ccccc1 (stereo partly specified) ?
TSHR antag: -6; B2AR arrestin: -1%; D3 antag: -93*; D3 ag: -93

How did O=S1(=O)N(Cc2ccccc2)CCCN1Cc1ccc(F)cc1Cl do in these assays?
D3 ag: -10

Results for C#CCN1CC(=O)N(COC(=O)C2C(C=C(C)C)C2(C)C)C1=O (stereo unspecified) ?
D3 ag: 4

How did C1=C(c2ccccc2)CCNC1 do in these assays?
TSHR antag: 2; B2AR arrestin: -1%; D3 antag: -52*; D3 ag: -36

How did Fc1ccc2c(c1)nnn2C1CCN(Cc2c(Cl)cccc2Cl)CC1 do in these assays?
TSHR antag: -3; B2AR arrestin: 0%; D3 antag: -1; D3 ag: -23

Results for O=[N+]([O-])c1ccc(NC2CCN(Cc3ccccc3)CC2)c2ccncc12 ?
TSHR antag: -5; B2AR arrestin: 0%; D3 antag: -74*; D3 ag: -25

How did CCOP(=S)(OCC)Oc1cc(C)oc(=O)c1 do in these assays?
TSHR antag: -70*; B2AR arrestin: -1%; D3 antag: 3; D3 ag: 3

What do the screens show for `O=C1Nc2ccc(Cl)cc2C(c2ccccc2)=NC1O` (stereo unspecified)?
D3 ag: -7

Results for COC(=O)C1=C(c2ccc(F)cc2OCc2ccccc2)C[C@@H]2CC[C@H]1N2C ?
TSHR antag: -13; B2AR arrestin: -3%; D3 antag: -56*; D3 ag: 0

How did CC(NCc1ccc(Cl)c(Cl)c1)C(O)c1ccccc1 (stereo unspecified) do in these assays?
TSHR antag: 1; B2AR arrestin: 0%; D3 antag: -65*; D3 ag: -37

Results for Fc1ccc2c(c1)nnn2C1CCN(Cc2nnnn2C2CCCCC2)CC1 ?
TSHR antag: 3; B2AR arrestin: -1%; D3 antag: -58*; D3 ag: -4

What do the screens show for `CN(C)C1(CNC(=O)c2ccc(NS(=O)(=O)c3ccc(Cl)c(Cl)c3)cc2)CCCCC1`?
TSHR antag: 7; B2AR arrestin: 0%; D3 antag: 5; D3 ag: -13

What do the screens show for `CCOP(=O)(OCC)OCC`?
TSHR antag: 3; B2AR arrestin: -4%; D3 antag: -110*; D3 ag: -90

How did [O]=[Cr](=[O])([OH])[O][Cr](=[O])(=[O])[OH] do in these assays?
D3 ag: 7

Results for CCC(=NCc1ccc2c(c1)OCO2)c1c(O)n(C)c(=O)n(C)c1=O ?
TSHR antag: -17; B2AR arrestin: 0%; D3 antag: inconclusive; D3 ag: -1

Results for COc1cc(CN2CCN(C(=O)Cc3ccccc3)CC2)cc(OC)c1OC ?
TSHR antag: -2; B2AR arrestin: 0%; D3 antag: 0; D3 ag: 3

How did O=C1CN=C(c2ccccc2Cl)c2cc(Cl)ccc2N1Cc1cccc(Cl)c1 do in these assays?
D3 ag: -7
